# AmpC detergent – inhibitors of E. coli AmpC beta-lactamase with detergent; AmpC hydrolysis of nitrocefin, absorbance 480 nm, 0.01% Triton; Potency, µM (highest dose often 114 µM), inactives show at the top dose activity change, negative = inhibition, hits mostly inhibitors; hit rate 0.041% among 370,000; AID 485294;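 note: 0% = no-compound wells and -100% = no-enzyme wells; nearly all actives have a fitted effect of over 25% in size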
# Target sequence (P00811 whole entry, looked up): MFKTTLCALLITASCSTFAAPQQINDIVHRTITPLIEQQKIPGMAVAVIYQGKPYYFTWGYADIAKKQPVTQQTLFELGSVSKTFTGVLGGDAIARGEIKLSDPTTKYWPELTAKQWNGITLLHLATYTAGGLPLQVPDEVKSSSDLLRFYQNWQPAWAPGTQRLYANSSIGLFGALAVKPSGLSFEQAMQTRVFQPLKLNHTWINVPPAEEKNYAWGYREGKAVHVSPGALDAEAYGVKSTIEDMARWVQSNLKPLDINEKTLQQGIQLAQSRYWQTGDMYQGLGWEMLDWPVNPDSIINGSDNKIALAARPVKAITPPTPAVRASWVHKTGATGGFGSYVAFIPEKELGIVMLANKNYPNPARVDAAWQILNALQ
#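 20 mM phosphate pH 7.0 + 0.01% (detergent screen) or 0.0001% Triton X-100; 5.3 nM AmpC reagent; cpd preinc 15 min RT; nitrocefin (800 uM stock) to start; A480 q20 s × 4 min; Activity was normalised to no-enzyme and no-compound control wells.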
# AmpC no deterg – blocks E. coli AmpC beta-lactamase in detergent-free assay. P00811. AmpC nitrocefin hydrolysis, absorbance 480 nm, 0.0001% Triton. Potency, µM (titrated, usually from 57.1 µM), inactives show at the top dose activity change, negative = inhibition, most hits filed as inhibitors. hit rate 0.52% among 330,000. AID 485341;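 note: plate controls were no compound for no effect and no enzyme for full effect; nearly all actives have a fitted effect of over 20% in size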
#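 AmpC (5.3 nM in the dispensed reagent) in 20 mM phosphate pH 7.0 with 0.01% (detergent screen) or 0.0001% Triton X-100 was preincubated with compounds for 15 min at room temperature. Nitrocefin was then added from an 800 uM solution, and hydrolysis was followed at 480 nm.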
# Sm TGR block – inhibitors of Schistosoma mansoni thioredoxin glutathione reductase; purified TGR, DTNB reduction, TNB absorbance 405 nm; Q962Y6; Potency, µM (top dose mostly 114 µM), without a hit: at the highest dose activity change, negative = inhibition, usual class: inhibitors; hit rate 3% among 360,000; AID 485364; note: nearly all actives have a fitted effect of over 60% in size
#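 Kinetic colorimetric format: TGR-catalysed, NADPH-driven DTNB reduction monitored via TNB absorbance. Enzyme dispensed at 20 nM; compound exposure 15 min at room temperature before reaction start.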
# The depositor's hits bear a star; ? = inconclusive; · = no result given. Only some compounds are listed: those with a hit (about 3.3% of all), similar ones and a draw of the others. Calls come from the whole dose curve; as a rule, active = well fitted curve in the direction sought with a large enough effect; inconclusive = small, poorly fitted or top-dose-only effect, or another doubt; inactive = no such curve, though single readings can be large; an effect the other way counts as inactive or inconclusive. Unless noted, % is set by controls: 0 for no effect and ±100 for the full control effect; potency is the fitted concentration of half-maximal effect.
SMILES,AmpC detergent,AmpC no deterg,Sm TGR block
CCCCOc1ccc(S(=O)(=O)NCc2csc(-c3ccc(OC)cc3)n2)cc1,-7.4%,·,-1.7%
O=C1N/C(=C/c2ccc(N3CCOCC3)o2)C(=O)N1c1ccccc1,0.4%,10.0%,8.91µM*
CSC1=NC(C)(C)C=C(/C=C/c2c(Cl)cccc2Cl)N1,-1.8%,-15.9%,15.8µM*
O=C(CN(Cc1ccco1)S(=O)(=O)c1ccccc1)N/N=C/c1ccccc1C(=O)O,5.6%,-16.2%,11.3%
CCOc1ccc(NC(=O)CC2C(=O)N(c3ccccc3)C(=O)N2C2CCCCC2)cc1 (stereo not drawn),3.8%,·,-10.0%
O=C(NNC(=O)c1cc2ccccc2cc1O)Nc1ccc(F)cc1F,2.3%,12.6µM*,3.4%
Cc1ccc(C)c(N2CCN(C(=O)CN3C(=O)COc4ccc(S(=O)(=O)N5CCOCC5)cc43)CC2)c1,8.9%,·,2.4%
Cc1ccc(-n2c(=O)c3oc4ccccc4c3n(CC(=O)Nc3ccc(F)c(Cl)c3)c2=O)cc1C,-0.2%,·,3.4%
O=C(O)CCCNC(=O)OCc1ccccc1,?,-7.2%,15.5%
COC(=O)c1ccccc1NC(=O)CCCn1c(C)c2cnn(-c3ccccc3)c(=O)c2c1C,23.4%,·,2.1%
N#CC1=C(N)OC2=C(CCc3ccccc32)C1c1ccccc1Cl (stereo not drawn),-6.3%,3.55µM*,-15.9%
CSc1ncc(Cl)c(C(=O)N(Cc2ccc(C)cc2)C2CCS(=O)(=O)C2)n1 (stereo not drawn),10.8%,·,2.7%
Cc1cccc(C(=O)NNC(=O)/C=C/C(=O)O)c1,5.6%,-41.1%,?
CCCNC(=O)COC(=O)/C=C/c1ccco1,-1.5%,-10.6%,44.7µM*
CC(=O)Nc1ccc(NC(=O)CN2C(=O)CC(c3ccco3)Sc3ccccc32)cc1 (stereo not drawn),18.7%,·,-1.1%
COc1ccc(OCC(=O)N(Cc2cccc(OC)c2)C2CCS(=O)(=O)C2)cc1 (stereo not drawn),1.8%,·,0.6%
Cc1cc(C)cc(NC(=O)C(=O)NCC(c2ccc3c(c2)OCO3)N2CCN(C)CC2)c1 (stereo not drawn),1.8%,·,1.4%
O=C(CSc1nnc(CNC(=O)c2c(F)cccc2F)o1)NCc1ccc(F)cc1,3.9%,4.3%,28.2µM*
O=c1oc2c(CN3CCOCC3)c(O)ccc2c2ccccc12,?,-22.9%,0.0%
C=C(CCC(=O)c1ccccc1)C(=O)c1ccccc1,-19.7%,-21.8%,44.7µM*
Cc1cccc(C(=O)NCc2ccco2)c1,?,-25.9%,44.7µM*
CCOc1ccc(CCNC(=O)c2c(C)oc3ncnc(N4CCOCC4)c23)cc1,23.9%,·,-1.1%
CCCCNC(=O)C(CC)Sc1nc2ccccc2c(=O)n1Cc1ccco1 (stereo not drawn),2.2%,·,-20.8%
COc1ccc(-c2ccc(CNc3ccc4[nH]c(=O)[nH]c4c3)o2)cc1Cl,1.7%,·,-12.4%
CCOc1ccc(-c2cn(-c3cccc(SC)c3)c(=O)[nH]2)cc1,-12.7%,35.5µM*,-13.9%
SMILES,AmpC detergent,AmpC no deterg,Sm TGR block
CCOC(=O)c1c(NC(=O)CSc2nnc(-c3c[nH]c4ccccc34)n2CCOC)sc2c1CCCC2,?,-6.5%,-11.9%
Nc1sc2c(c1C(=O)NC1CCS(=O)(=O)C1)CCCC2 (stereo not drawn),?,25.9%,22.4µM*
Cc1nc(N2CCCC2)c2c(C(=O)Nc3cccc(Cl)c3)c(C)oc2n1,1.2%,·,-10.2%
Cc1ccc(C(=O)O)cc1-c1ccc(/C=C2\SC(=O)N(CC(=O)Nc3ccccc3)C2=O)o1,56.2µM*,-27.9%,·
Cc1cccc(C(=O)Nc2cccc(C(=O)N/N=C/c3ccccn3)c2)c1,-7.2%,-38.8%,0.2%
CCN1C(=O)C(Cc2nc3ccccc3c(=O)n2C)c2cc(C)ccc21 (stereo not drawn),4.9%,·,9.5%
Cc1ccc(S(=O)(=O)N2CCCCC2)cc1NC(=O)Nc1ccc(Cl)cc1Cl,2.4%,-33.9%,-3.8%
Cc1ccc(N2CCn3c2nc2c3c(=O)n(CCCc3ccccc3)c(=O)n2C)cc1C,19.1%,·,11.3%
O=C(Cc1ccc(-c2ccccc2)cc1)NCCS(=O)(=O)N1CCN(c2ccccc2F)CC1,18.3%,·,0.3%
COc1ccc(C(=O)NC(=S)SCC(=O)O)cc1,-3.0%,-16.4%,?
Cc1cccc(CSc2nc3c(c(=O)[nH]2)C(c2cccc(O)c2)CC(=O)N3)c1 (stereo not drawn),-6.2%,·,-1.8%
O=C(CN(Cc1ccco1)S(=O)(=O)c1cccs1)Nc1ccccc1C(F)(F)F,-9.3%,-9.7%,20µM*
Cc1c(O)nc(SC2CC(=O)N(c3ccccc3)C2=O)[nH]c1=O (stereo not drawn),0.6%,·,?
CCCc1c(C)c2ccc(O)c(CN3CCN(c4ccc(F)cc4)CC3)c2oc1=O,13.6%,·,6.0%
CCOc1ccc(NC(=O)Cn2c(=O)n(Cc3ccc(C(=O)NCc4ccc(C)cc4)cc3)c(=O)c3ccccc32)cc1,-3.4%,·,-11.4%
Cc1ccc(N(CC(=O)Nc2cc(C)ccc2C)S(=O)(=O)c2c(C)noc2C)cc1,1.2%,·,-2.8%
CCOc1cc(C2C(C(=O)Nc3ccccc3)=C(C)Nc3ncnn32)cc(Br)c1O (stereo not drawn),0.7%,·,44.7µM*
Fc1cccc(NC(=S)Nc2ccc(Br)cc2)c1,-1.9%,-48.5%,20µM*
O=C(c1cc2ccccc2oc1=O)N(Cc1ccco1)Cc1cccs1,?,-57.8%,28.2µM*
Cc1ccc(CCNC(=O)CCN2N=C(c3ccc(C)cc3)CCC2=O)cc1,-7.6%,·,0.1%
CCOc1ccccc1CNC(=O)c1cnc2sc(N(CC)CC)nn2c1=O,0.3%,·,2.6%
CCOC(=O)c1cc(-c2ccc(OC)cc2)n(CCC(=O)NCc2ccccc2OC)c1C,-2.3%,·,-5.8%
COCCn1c(Cc2ccccc2)nnc1SCC(=O)Nc1ccccc1,2.0%,7.7%,·
Cc1cc(C)cc(Oc2coc3c(CN(C)C)c(O)ccc3c2=O)c1,?,-15.1%,10.7%
c1ccc(-c2nnc(-c3ccccc3)o2)cc1,?,-23.1%,1.5%
SMILES,AmpC detergent,AmpC no deterg,Sm TGR block
CCCCN(CCCC)CCNC(=O)Cn1nc(CC)n2c(cc3sc(C)cc32)c1=O,-2.7%,·,-3.6%
O=C(Nc1ccc(Cl)cc1)c1ccc(-n2cccn2)c([N+](=O)[O-])c1,-11.5%,-40.9%,0.0%
CC#CCc1cc2ccccc2c(=O)o1,-1.2%,-19.5%,3.98µM*
COC(=O)c1cc2c([nH]c3ccccc32)c(C)n1,-11.9%,66.8%,0.6%
Cc1cccc(NC(=O)CN2C(=O)S/C(=C\c3ccc(O)c([N+](=O)[O-])c3)C2=O)c1,0.6%,-42.3%,0.5%
CN(Cc1ccccc1)C(=O)CSc1nnc(-c2ccco2)n1-c1ccccc1,-7.3%,44.0%,31.6µM*
COC(=O)CCC(=O)OC1(C)C(=O)C=C2C=C(C3CC3)N(Cc3ccco3)C=C2C1=O (stereo not drawn),0.5%,57.7%,31.6µM*
Cc1ccc(S(=O)(=O)N(CC(=O)N2CCc3ccccc3C2)c2ccc(C)c(C)c2)cc1,11.3%,·,2.8%
